Our source for the inhibition values is PubChem BioAssay.

Values without a mark were called inactive. Activity calls are given as the source filed them.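 How the source made its calls, unless noted: active means mean inhibition above 46.68%, the untreated control wells mean plus 3 SD; inactive means the rest.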

The target in experiment [1] is Nuclear receptor coactivator 3 (Homo sapiens) (UniProt Q9Y6Q9). Nature of the experiment: NCOA3 GAL4-fusion reporter inhibition – cell-based, luminescence, quadruplicate, confirmation (AID 588792;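 active means mean inhibition over 43.08%, the solvent-only control mean plus 3 SD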;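 further: 0% = DMSO treated cells and 100% = gossypol at 36 µM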). The settings on record: HEK293 GAL4-SRC3 luciferase reporter, at 3.6 µM, stronger effect = higher value. Background: In a reporter assay the amount or activity of a reporter protein is the signal.
Chain of Nuclear receptor coactivator 3 (Homo sapiens) (Q9Y6Q9 whole entry, looked up, the tested form may be a part): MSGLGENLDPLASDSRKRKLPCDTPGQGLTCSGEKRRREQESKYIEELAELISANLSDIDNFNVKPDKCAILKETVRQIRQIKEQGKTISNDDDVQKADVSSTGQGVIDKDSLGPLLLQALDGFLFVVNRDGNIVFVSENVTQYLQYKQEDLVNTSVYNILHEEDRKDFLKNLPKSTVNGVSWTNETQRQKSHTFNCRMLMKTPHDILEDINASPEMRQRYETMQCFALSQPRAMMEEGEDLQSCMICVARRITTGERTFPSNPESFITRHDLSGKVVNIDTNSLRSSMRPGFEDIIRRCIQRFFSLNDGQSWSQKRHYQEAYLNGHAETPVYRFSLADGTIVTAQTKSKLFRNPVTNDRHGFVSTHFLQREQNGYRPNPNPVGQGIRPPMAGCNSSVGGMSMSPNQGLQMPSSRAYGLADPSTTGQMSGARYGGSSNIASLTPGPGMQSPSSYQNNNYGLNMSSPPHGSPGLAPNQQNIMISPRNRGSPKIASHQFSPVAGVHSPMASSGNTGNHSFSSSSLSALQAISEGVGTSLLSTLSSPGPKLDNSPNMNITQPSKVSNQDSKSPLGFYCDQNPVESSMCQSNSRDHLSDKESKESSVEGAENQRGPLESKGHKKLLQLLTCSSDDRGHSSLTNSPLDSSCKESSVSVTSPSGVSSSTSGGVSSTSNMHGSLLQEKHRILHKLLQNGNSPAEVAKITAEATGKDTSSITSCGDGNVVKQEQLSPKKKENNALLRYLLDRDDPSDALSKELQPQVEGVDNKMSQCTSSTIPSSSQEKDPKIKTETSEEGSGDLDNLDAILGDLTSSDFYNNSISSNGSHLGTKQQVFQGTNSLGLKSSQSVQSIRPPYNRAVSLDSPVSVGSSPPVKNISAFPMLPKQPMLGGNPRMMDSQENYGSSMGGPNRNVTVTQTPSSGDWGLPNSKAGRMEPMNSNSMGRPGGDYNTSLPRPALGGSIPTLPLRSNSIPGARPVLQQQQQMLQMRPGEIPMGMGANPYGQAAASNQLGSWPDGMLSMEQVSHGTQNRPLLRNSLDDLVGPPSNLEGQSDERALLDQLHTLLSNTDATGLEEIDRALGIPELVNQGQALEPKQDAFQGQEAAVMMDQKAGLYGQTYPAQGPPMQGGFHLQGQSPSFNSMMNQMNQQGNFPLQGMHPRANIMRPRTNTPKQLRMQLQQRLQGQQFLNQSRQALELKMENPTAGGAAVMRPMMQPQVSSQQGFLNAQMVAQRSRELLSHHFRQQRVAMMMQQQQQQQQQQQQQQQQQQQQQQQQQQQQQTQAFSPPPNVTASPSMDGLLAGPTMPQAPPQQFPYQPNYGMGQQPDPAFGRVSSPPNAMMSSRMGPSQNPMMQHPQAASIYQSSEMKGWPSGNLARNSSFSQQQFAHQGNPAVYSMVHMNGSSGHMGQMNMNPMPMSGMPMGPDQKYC

Experiment [2] has as its system transactivating tegument protein VP16 (Human herpesvirus 1), Gal4-VP16 luciferase reporter. Nature of the experiment: repression of VP16-driven luciferase reporter – cell-based, luminescence, high throughput, counter-screen for SRC3 inhibitor project (AID 588794; in the data active means inhibition above about 30%). The conditions noted are these: mammalian cells, at 3.6 µM, stronger effect = higher value.
Experiment [3] concerns the target Nuclear receptor coactivator 1 (Homo sapiens) (UniProt Q15788). In words: NCOA1 GAL4-fusion reporter inhibition – cell-based, luminescence, quadruplicate, confirmation (AID 588820).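 Further: 0% = DMSO wells and 100% = gossypol 36 µM treated wells.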 The conditions noted are these: HEK293 GAL4-SRC1 luciferase reporter, at 3.6 µM, stronger effect = higher value.
A short description of experiment [4]: repression of VP16-driven luciferase reporter – cell-based, luminescence, high throughput, counter-screen for SRC1 inhibitor project (AID 588824; in the data active means inhibition above about 25%). The conditions noted are these: cell-based VP16 transactivation luciferase luminescence; at 3.6 µM; stronger effect = higher value.
Experiment [5] in a line: StAR promoter reporter inhibitors, counter-screen for LRH-1 inverse agonist project, cell-based, luminescence, high throughput (AID 651611; in the data active means inhibition above about 28%). The settings on record: StAR promoter luciferase reporter counterscreen, at 3.6 µM, stronger effect = higher value.
In experiment [6] the target is Nuclear receptor subfamily 5 group A member 2 (Homo sapiens) (UniProt O00482). In words: NR5A2 activity suppression in reporter cells – cell-based, luminescence, confirmation (AID 651613; in the data active means inhibition above about 42%;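 further: HEK293T cells co-transfected with LRH-1 and StAR promoter luciferase reporter; 0% = vehicle wells and 100% = parental cells lacking receptor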). The settings on record: cell-based LRH-1 luciferase reporter, inverse agonism; at 3.6 µM; stronger effect = higher value.
Chain of Nuclear receptor subfamily 5 group A member 2 (Homo sapiens) (O00482 whole entry, looked up): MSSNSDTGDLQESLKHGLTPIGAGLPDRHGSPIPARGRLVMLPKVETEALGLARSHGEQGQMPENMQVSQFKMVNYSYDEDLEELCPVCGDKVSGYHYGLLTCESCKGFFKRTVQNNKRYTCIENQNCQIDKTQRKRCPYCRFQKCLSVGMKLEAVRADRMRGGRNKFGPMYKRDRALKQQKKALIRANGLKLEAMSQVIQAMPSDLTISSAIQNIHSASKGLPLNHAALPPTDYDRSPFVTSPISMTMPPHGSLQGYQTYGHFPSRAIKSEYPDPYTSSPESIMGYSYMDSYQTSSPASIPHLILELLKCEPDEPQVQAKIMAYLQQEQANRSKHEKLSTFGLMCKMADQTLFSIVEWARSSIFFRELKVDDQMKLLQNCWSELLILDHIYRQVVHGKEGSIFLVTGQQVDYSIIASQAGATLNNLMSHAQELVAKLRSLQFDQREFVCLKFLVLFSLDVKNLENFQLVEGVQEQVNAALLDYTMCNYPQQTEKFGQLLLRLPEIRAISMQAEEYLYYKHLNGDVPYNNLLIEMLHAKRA
Experiment [7] deals with Steroidogenic factor 1 (Homo sapiens) (UniProt Q13285). In words: inverse agonism at SF1 nuclear receptor – cell-based, luminescence, high throughput, counter-screen for LRH-1 inverse agonist project (AID 651614; in the data active means inhibition above about 44%;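 further: cells cotransfected with StAR promoter reporter and SF1 expression vector; 0% = vehicle on cells with receptor and 100% = vehicle on cells lacking receptor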). The settings on record: cell-based SF1 luciferase reporter, at 3.6 µM, stronger effect = higher value. Background: The purpose of a counterscreen is to sort out artefacts and off-target activity.
Chain of Steroidogenic factor 1 (Homo sapiens) (Q13285 whole entry, looked up): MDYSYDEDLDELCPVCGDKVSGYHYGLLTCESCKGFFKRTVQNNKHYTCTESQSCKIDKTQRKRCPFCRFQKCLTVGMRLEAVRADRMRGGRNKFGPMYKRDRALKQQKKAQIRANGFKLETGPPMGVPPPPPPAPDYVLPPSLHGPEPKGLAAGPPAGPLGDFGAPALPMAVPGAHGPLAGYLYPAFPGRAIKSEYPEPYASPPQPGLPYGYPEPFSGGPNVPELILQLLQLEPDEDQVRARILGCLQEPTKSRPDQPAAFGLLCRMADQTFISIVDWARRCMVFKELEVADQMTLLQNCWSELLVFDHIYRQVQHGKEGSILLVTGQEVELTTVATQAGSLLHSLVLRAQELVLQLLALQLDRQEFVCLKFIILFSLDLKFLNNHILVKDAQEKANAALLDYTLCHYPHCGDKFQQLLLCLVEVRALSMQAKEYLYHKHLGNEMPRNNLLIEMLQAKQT

Experiment [8] is described as follows: compounds suppressing VP16-driven luciferase signal – cell-based, luminescence, high throughput, counter-screen for LRH-1 inverse agonist project (AID 651615; in the data active means inhibition above about 33%). The settings on record: Gal4-VP16 luciferase reporter cells, at 3.6 µM, stronger effect = higher value.

Chain of Nuclear receptor coactivator 1 (Homo sapiens) (Q15788 whole entry, looked up, the tested form may be a part): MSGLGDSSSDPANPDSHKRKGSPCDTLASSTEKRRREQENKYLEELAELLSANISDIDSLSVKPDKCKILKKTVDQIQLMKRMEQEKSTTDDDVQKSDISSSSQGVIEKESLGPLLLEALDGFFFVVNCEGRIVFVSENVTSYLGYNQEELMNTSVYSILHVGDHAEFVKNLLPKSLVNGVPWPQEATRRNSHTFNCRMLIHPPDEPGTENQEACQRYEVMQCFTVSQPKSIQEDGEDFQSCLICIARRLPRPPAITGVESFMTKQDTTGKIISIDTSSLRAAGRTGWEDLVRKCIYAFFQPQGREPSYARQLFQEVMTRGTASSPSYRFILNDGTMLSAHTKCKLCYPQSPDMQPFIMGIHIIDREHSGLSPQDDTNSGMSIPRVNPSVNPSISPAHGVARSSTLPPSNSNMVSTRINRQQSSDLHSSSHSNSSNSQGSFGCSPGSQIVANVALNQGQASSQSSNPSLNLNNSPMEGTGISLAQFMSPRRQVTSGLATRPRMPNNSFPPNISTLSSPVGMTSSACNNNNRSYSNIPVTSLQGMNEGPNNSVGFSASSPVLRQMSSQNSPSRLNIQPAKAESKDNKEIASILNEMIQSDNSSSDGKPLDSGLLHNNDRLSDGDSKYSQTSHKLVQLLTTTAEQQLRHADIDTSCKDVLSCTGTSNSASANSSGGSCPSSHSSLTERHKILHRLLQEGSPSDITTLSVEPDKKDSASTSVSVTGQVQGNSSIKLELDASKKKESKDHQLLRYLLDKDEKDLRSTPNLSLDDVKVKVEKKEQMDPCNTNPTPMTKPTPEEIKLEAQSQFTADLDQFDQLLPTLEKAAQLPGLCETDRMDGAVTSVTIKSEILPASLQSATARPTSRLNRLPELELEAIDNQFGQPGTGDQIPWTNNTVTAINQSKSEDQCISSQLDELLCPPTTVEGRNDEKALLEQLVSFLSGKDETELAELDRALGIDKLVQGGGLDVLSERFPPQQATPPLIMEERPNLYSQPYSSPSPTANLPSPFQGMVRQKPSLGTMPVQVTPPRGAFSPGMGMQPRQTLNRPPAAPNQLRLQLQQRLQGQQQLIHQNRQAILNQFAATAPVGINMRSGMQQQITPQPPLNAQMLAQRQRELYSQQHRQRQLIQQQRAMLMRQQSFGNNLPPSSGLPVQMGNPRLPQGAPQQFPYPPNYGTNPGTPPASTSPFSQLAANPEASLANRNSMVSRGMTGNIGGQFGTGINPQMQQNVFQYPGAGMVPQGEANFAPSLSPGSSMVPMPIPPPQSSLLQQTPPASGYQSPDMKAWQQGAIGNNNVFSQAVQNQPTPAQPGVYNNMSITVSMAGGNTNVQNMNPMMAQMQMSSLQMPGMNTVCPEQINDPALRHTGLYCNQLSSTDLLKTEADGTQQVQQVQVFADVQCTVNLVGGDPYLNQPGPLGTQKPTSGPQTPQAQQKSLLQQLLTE

As usually defined, the inhibition is the change of the read-out against control, counted positive when it falls. As for `CCCC(=O)NC(c1ccc(C)cc1)c1ccc2cccnc2c1O` (centres undefined), the inhibition in experiment [1] was 73.8% (active); in experiment [2] it was 61.9% (active); in experiment [3] it was 61.4% (active); in experiment [4] it was 79% (active); in experiment [5], 86.1% (active); in experiment [6], 103% (active). Besides, the inhibition in experiment [7] is 90.8% (active); in experiment [8], 83.1% (active).
Consider `N=c1c2c(n(Cc3cccc(Cl)c3)c3c1CCC3)CCCC2`, for which the inhibition in experiment [1] was 42.1%; in experiment [2] it was 65.2% (active); in experiment [3] it was 40.5%; in experiment [4], 73.9% (active); in experiment [5], 53.3% (active); in experiment [6], 108% (active). For the same molecule, the inhibition was 83.8% (active) in experiment [7] and 85.4% (active) in experiment [8].
On to `COc1ccc2[nH]c3c(C)c4ccncc4c(C)c3c2c1`, for which the inhibition in experiment [1] was -29%; in experiment [2], 53.7% (active); in experiment [3], 24.4%; in experiment [4], 52.5% (active); in experiment [5], 60.9% (active); in experiment [6] it was 67.1% (active). For the same molecule, the inhibition in experiment [7] was 68.7% (active); in experiment [8] it was 72.1% (active).
For `CN(C)c1ncnc2c1nnn2C1OC(CO)C(O)C1O` (centres undefined), the inhibition is 82.7% (active) in experiment [1]; 81.1% (active) in experiment [2]; 29.6% in experiment [3]; 81% (active) in experiment [4]; 91.3% (active) in experiment [5]; 105% (active) in experiment [6]. Moreover, the inhibition in experiment [7] was 93.5% (active); in experiment [8] it was 88.8% (active).
For the molecule `CCN(CC)c1ccc2nc3ccc(N)cc3[n+](-c3ccccc3)c2c1`, the inhibition in experiment [1] is 81.2% (active); in experiment [2], 79.9% (active); in experiment [3] it was 52.3% (active); in experiment [4], 81.5% (active); in experiment [5], 75.2% (active); in experiment [6] it was 111% (active). The inhibition in experiment [7] is 89.2% (active); in experiment [8] it was 92.6% (active).
`CC(C)(C)N(Cc1ccc2c(c1)OCO2)C(=O)/C=C\S(=O)c1ccccc1` (centres undefined): the inhibition in experiment [1] was 45% (active); in experiment [2], 38.2% (active); in experiment [3] it was 17.8%; in experiment [4] it was 38.1% (active); in experiment [5], 34.7% (active); in experiment [6], 56.4% (active). The inhibition was 68.2% (active) in experiment [7] and 61.6% (active) in experiment [8].
`CC(=O)Nc1ccc(SCC(=O)c2cc(C)n(Cc3cccs3)c2C)cc1`: the inhibition in experiment [1] was 52.1% (active); in experiment [2] it was 40.1% (active); in experiment [3], -1.59%; in experiment [4], 5.47%; in experiment [5], -55.3%; in experiment [6] it was -90.8%. Besides, the results for the inhibition in experiment [7] and in experiment [8] were -25.9% and -31.9%, respectively.
Consider `O=C(N/N=C/c1sc(N2CCOCC2)nc1-c1ccccc1)c1cccc(S(=O)(=O)N2CCOCC2)c1`, for which the inhibition was 38.1% in experiment [1]; 46.1% (active) in experiment [2]; 43.6% in experiment [3]; 61.9% (active) in experiment [4]; 69.9% (active) in experiment [5]; 100% (active) in experiment [6]. For the same molecule, the inhibition in experiment [7] was 85.7% (active); in experiment [8] it was 87.4% (active).
Regarding `CC1Cc2cc(-c3csc(NC(=O)Cc4cccs4)n3)ccc2N1S(C)(=O)=O` (centres undefined), the inhibition in experiment [1] is 14.4%; in experiment [2], 42.5% (active); in experiment [3] it was -1.43%; in experiment [4], 57.8% (active); in experiment [5], 47.4% (active); in experiment [6], 63.7% (active). Moreover, the inhibition was 62% (active) in experiment [7] and 69.9% (active) in experiment [8].
As to `COc1ccc(-[n+]2c(C)cc(/C=C3\Sc4ccccc4N3C)cc2C)cc1`, the inhibition was 74.4% (active) in experiment [1]; 83.5% (active) in experiment [2]; 47.5% (active) in experiment [3]; 78.8% (active) in experiment [4]; 74.5% (active) in experiment [5]; 106% (active) in experiment [6]. The inhibition in experiment [7] is 90% (active); in experiment [8], 87.4% (active).
For the molecule `COc1cccc(/C=N/Nc2ccc(C(=O)O)cc2)c1O`, the inhibition is 68% (active) in experiment [1]; 63.8% (active) in experiment [2]; 12.8% in experiment [3]; 64.4% (active) in experiment [4]; 68.7% (active) in experiment [5]; 68.3% (active) in experiment [6]. Besides, the inhibition was 73% (active) in experiment [7] and 68.7% (active) in experiment [8].
With `CN(C)c1ccc(/C=C/c2ccc3c4ccccc4ccc3[n+]2-c2ccccc2)cc1`, the inhibition in experiment [1] is 70.9% (active); in experiment [2], 82.3% (active); in experiment [3], 50.2% (active); in experiment [4], 79.4% (active); in experiment [5], 71.9% (active); in experiment [6], 104% (active). Also, the inhibition in experiment [7] is 92.5% (active); in experiment [8] it was 83% (active).
Turning to `CCc1ccccc1Nc1nn2c(=O)c3ccc(C(=O)NCc4ccccn4)cc3nc2s1`, the inhibition in experiment [1] is 33.3%; in experiment [2], 61.3% (active); in experiment [3], 42%; in experiment [4], 59.9% (active); in experiment [5], 57.3% (active); in experiment [6] it was 67.3% (active). Besides, the results for the inhibition in experiment [7] and in experiment [8] were 76% (active) and 72% (active), respectively.
